Reference: PubChem BioAssay (NCI)
About 79,000 compounds went through this panel and 15% of them were active in at least one assay; those are over-represented in the sample as a whole. A number with no mark means an inactive call. Active and inactive are the calls of the source. Cut-off read from the data, not from the text of the source: active = growth inhibition above about 70%; inactive = the rest.

Assays:
[1] = NCI Yeast Anticancer Drug Screen. Data for the rad52 strain (AID 147);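 note: 0% = growth of vehicle-treated control cultures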; conditions: S. cerevisiae rad52 mutant growth inhibition, hits give high values
Procedure, shortened: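 Vehicle-treated cultures served as the reference for growth inhibition of compound-exposed yeast bearing a DNA repair mutation.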

[2] = NCI Yeast Anticancer Drug Screen. Data for the wt1 strain (AID 149);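 note: 0% = growth of vehicle-treated wt1 cultures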; conditions: S. cerevisiae wt1 strain (SPY 50644) growth inhibition, hits give high values
Procedure, shortened: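 Yeast wt1 strain exposed to compounds; growth inhibition measured relative to vehicle-treated controls.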

[3] = NCI Yeast Anticancer Drug Screen. Data for the rad50EPP+ strain (AID 151);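 note: 0% = growth of vehicle-treated control cultures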; conditions: S. cerevisiae rad50 mutant strain, hits give high values
Procedure, shortened: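 In this screen, rad50EPP+ yeast were exposed to compounds. Growth inhibition was scored against vehicle-treated controls.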

[4] = NCI Yeast Anticancer Drug Screen. Data for the mgt1 strain (AID 153); conditions: S. cerevisiae mgt1 mutant growth inhibition, hits give high values
Procedure, shortened: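 mgt1 strain exposed; growth vs vehicle control recorded as inhibition.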

[5] = NCI Yeast Anticancer Drug Screen. Data for the rad50 strain (AID 155);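 note: 0% = growth of vehicle-only cultures of the same strain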; conditions: S. cerevisiae rad50 strain growth inhibition, hits give high values
Procedure, shortened: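 Yeast carrying a defined DNA repair defect were exposed to test compounds, and growth was compared with vehicle-treated controls to give percent inhibition.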

[6] = NCI Yeast Anticancer Drug Screen. Data for the mec2-1 strain (AID 157); conditions: S. cerevisiae mec2-1 strain, hits give high values
Procedure, shortened: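 Vehicle-treated cultures served as reference for growth inhibition of compound-exposed mec2-1 yeast.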

[7] = NCI Yeast Anticancer Drug Screen. Data for the rad14 strain (AID 159);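 note: 0% = growth of vehicle-treated control cultures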; conditions: S. cerevisiae rad14 strain growth inhibition, hits give high values
Procedure, shortened: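 Yeast cells carrying a defined DNA-repair defect were exposed to compounds, and growth inhibition was calculated relative to vehicle-treated control cultures.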

[8] = at 5.0 µM (retest, dose inferred, filed as 0.5)
[9] = at 50.0 µM (retest, dose inferred, filed as 5.0)

CCC[CH2][Ge]([CH2]CCC)([CH2]CCC)[O]C(=O)C(OC)c1ccccc1 (centres undefined)
growth inhibition ([1]; at 1.2 µM): 0%
growth inhibition ([1]; at 3.7 µM): 6%
growth inhibition ([1]; at 11.0 µM): 25%
growth inhibition ([1]; at 33.0 µM): 66%
growth inhibition ([1]; at 100.0 µM): 98% (active)
growth inhibition ([2]; at 1.2 µM): -3%
growth inhibition ([2]; at 3.7 µM): -6%
growth inhibition ([2]; at 11.0 µM): -3%
growth inhibition ([2]; at 33.0 µM): 30%
growth inhibition ([2]; at 100.0 µM): 97% (active)
growth inhibition ([3]; at 1.2 µM): -2%
growth inhibition ([3]; at 3.7 µM): 3%
growth inhibition ([3]; at 11.0 µM): 6%
growth inhibition ([3]; at 33.0 µM): 16%
growth inhibition ([3]; at 100.0 µM): 34%
growth inhibition ([4]; at 1.2 µM): -2%
growth inhibition ([4]; at 3.7 µM): -1%
growth inhibition ([4]; at 11.0 µM): 1%
growth inhibition ([4]; at 33.0 µM): 58%
growth inhibition ([4]; at 100.0 µM): 99% (active)
growth inhibition ([5]; at 1.2 µM): 2%
growth inhibition ([5]; at 3.7 µM): 8%
growth inhibition [5, 8]: 60%
growth inhibition ([5]; at 11.0 µM): -2%
growth inhibition ([5]; at 33.0 µM): 64%
growth inhibition [5, 9]: 60%
growth inhibition ([5]; at 50.0 µM): 69.9%
growth inhibition ([5]; at 100.0 µM): 98% (active)
growth inhibition ([6]; at 1.2 µM): -1%
growth inhibition ([6]; at 3.7 µM): -1%
growth inhibition [6, 8]: 57%
growth inhibition ([6]; at 11.0 µM): 7%
growth inhibition ([6]; at 33.0 µM): 34%
growth inhibition [6, 9]: 57%
growth inhibition ([6]; at 50.0 µM): 75.5% (active)
growth inhibition ([6]; at 100.0 µM): 98% (active)
growth inhibition ([7]; at 1.2 µM): -2%
growth inhibition ([7]; at 3.7 µM): -7%
growth inhibition ([7]; at 11.0 µM): -10%
